The list is not random: actives were taken first. Their share in the collection is about 7.3%.
FMDV antiviral = foot and mouth disease virus antiviral activity. FMDV antiviral cell-based qHTS. Potency, µM (top dose mostly 57.9 µM), without a hit: at the top dose activity change, negative = inhibition, most hits filed as inhibitors. 1.2% of 410,000 active. AID 1159524; calls by dose curve; tested in HEK293T cells; further: read-out not given here; potency means the concentration at half of the fitted maximal effect; nearly all actives have a fitted effect of over 45% in size
HCV inh = inhibitors of hepatitis C virus infection; 3.4% of 340,000 active; Huh7.5.1 HCVcc-Cre infection, luciferase reporter, 44 h; Potency, µM (top dose mostly 41.8 µM), for inactives: at the highest dose activity change, negative = inhibition, actives largely listed as inhibitors; active means well fitted inhibition curve with a large enough effect; inconclusive means small, poorly fitted or top-dose-only effect, or another doubt; inactive means no such curve, though single readings can be large or run the other way; further: potency means the concentration at half of the fitted maximal effect
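Whole-lifecycle infectious HCVcc-Cre system; cells 1,000/well, compound then virus (~0.5 moi) added 4 h after plating, 44 h culture. Luciferase read 15 sec following 15 min substrate incubation, room temp.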
HCMV inh = inhibitors of human cytomegalovirus; 4.5% of 410,000 active; HFF cells, HCMV-luciferase reporter, 72 h; hits give low values; activity change, negative = inhibition, % at 57.5 µM; in the data active means activity change below about -60%; inconclusive means no clear call, values can overlap the other calls; inactive means above about -39%
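Compounds were evaluated in HFFs infected with an HCMV luciferase reporter virus (MOI 1 PFU/cell). Luciferase in lysates collected 72 h post infection served as the replication measure.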
Vaccinia Venus = inhibitors of vaccinia virus (Venus reporter) | AID 720580 | Potency, µM (highest dose often 36.5 µM), for inactives: top-dose activity change, negative = inhibition, most hits filed as inhibitors | 0.46% of 330,000 active | Vaccinia virus Venus reporter expression, fluorescence; calls by dose curve; tested in A549 cells; further: potency means the concentration at half of the fitted maximal effect; nearly all actives have a fitted effect of over 30% in size
Vaccinia mCherry = vaccinia inhibition (mCherry reporter); Vaccinia virus mCherry reporter infection, fluorescence; Potency, µM (highest dose often 36.5 µM), without a hit: at the highest dose activity change, negative = inhibition, most hits filed as inhibitors; 0.63% of 310,000 active; AID 720579; calls by dose curve; tested in A549 cells; further: potency means the concentration at half of the fitted maximal effect; nearly all actives have a fitted effect of over 35% in size
The depositor's hits bear a star; i = inactive; ? = inconclusive; nt = no result shown; [ ] = another dose, or the depositor's remark. On the % scale 0 is the no-effect control and ±100 the full control effect.

SMILES	FMDV antiviral	HCV inh	HCMV inh	Vaccinia Venus	Vaccinia mCherry
Cc1nc(Nc2cnc(/C=C/c3cc(C(=O)Nc4cccc(C(F)(F)F)c4)ccc3C)cn2)cc(N2CCNCC2)n1	-36.2%	-8.6%[8.37 µM]	nt	10µM*	?
Cc1cc(C)cc(NC(=O)CSc2nc3c([nH]c4ccccc43)c(=O)n2-c2ccc(F)cc2)c1	0.0%	nt	-88.0*	-4.0%	-13.5%
CCOC(=O)c1ccccc1NC(=O)N(Cc1ccc(CC)cc1)Cc1cn[nH]c1-c1ccc(OC)cc1	?	nt	-63.2*	?	?
CC(=O)C1=C(c2ccc(Br)cc2)C(=O)c2ccccc2C1=O	3.16µM*	?	?	5.7%	-15.3%
Cn1c(-c2cccc(F)c2)cc2cnc(Nc3cccnc3)cc21	nt	nt	7.3	nt	nt
COc1ccc(/C=C/C(=O)c2ccc3c4c(cccc24)CC3)cc1OC	17.8µM*	?	?	?	?
COc1ccc(CNC(=O)[C@H](C)N2C(=O)N3CCc4c([nH]c5ccc(OC)cc45)[C@@]3(C)C2=O)cc1	-23.7%	?	-39.8	1.6%	2.9%
COc1ccc(C(=O)CSc2nn3c(=O)c(C(C)(C)C)nnc3s2)cc1	14.1µM*	-9.7%	44.0	-3.0%	nt
O=C(NC1CC1)C1=C[C@@H](C2CC2)C[C@@H](OCCCCO)O1	-7.4%	19.9%	-9.4	5.1%	-12.5%
O=C(c1csnn1)N1CCC2(CC1)CCN(c1ccncc1)CC2	-3.2%	nt	nt	nt	nt
Nc1ncnc2c1nc(Cl)n2C1OC(CO)C(O)C1O (stereo unspecified)	?	nt	nt	-27.8%	?
O=C(CS(=O)(=O)Cc1ccccc1)Nc1nc2c(s1)CCCC2	-13.5%	-4.6%	-35.4	-16.6%	i
Nc1nc(SCc2ccccc2Cl)nc2nc3c(cc12)CCCC3	-16.6%	nt	-28.2	-14.3%	-15.7%
COc1ccccc1CNC(=O)c1cc(C2CC2)nc2c1cnn2C(C)C	-20.8%	1µM*	-23.4	-22.2%	-1.6%
Cc1cc2[nH]c3c4ccccc4nc(C)c3c2cc1C	-13.2%	12.6µM*	-101.0*	nt	nt
COC(=O)c1cc(C(=O)N2CCN(c3cccc(Cl)c3)CC2)cc([N+](=O)[O-])c1	-23.8%	-22.3%	-67.6*	-23.2%	?
S=C(NCCc1ccccc1)Nc1cccc2cnccc12	-11.5%	?	-94.8*	-23.1%	-28.2%
CC1CC(C)CN(C(=O)c2ccc3c(=O)n(Cc4ccc5c(c4)OCO5)c(=S)[nH]c3c2)C1 (stereo unspecified)	-26.5%	-9.3%	-80.6*	nt	nt
Nc1ccc(C(=O)N2CCN(S(=O)(=O)c3ccc(Br)cc3)CC2)cc1[N+](=O)[O-]	-13.8%	-17.2%	-60.9*	-28.5%	-24.3%
Oc1ccc(N=Nc2n[nH]c(-c3ccc(Cl)cc3)n2)cc1	56.4%	-13.1%	-94.9*	nt	nt
CCS(=O)(=O)c1ncc(N(Cc2cccc(F)c2)Cc2ccco2)c(C(=O)Nc2ccccc2Cl)n1	-8.1%	nt	-1.7	-5.7%	-9.7%
Cc1cc(C)c(S(=O)(=O)Nc2ccc(-c3ccc(N4CCCCCC4)nn3)cc2)c(C)c1	39.5%	nt	-6.7	-23.0%	-14.8%
C[C@@H](NC(=O)/C(C#N)=C/c1ccc(O)c(O)c1)c1ccccc1	-19.4%	?	-98.2*	-13.1%	?
COc1cc(CN(C(C)=O)c2ccccc2C(=O)O)ccc1[N+](=O)[O-]	-6.0%	28.1%	-62.6*	-10.8%	i
CCN(CC)S(=O)(=O)c1cccc(NC(=O)CNc2cccc(S(=O)(=O)N3CCOCC3)c2)c1	?	0.562µM*	nt	?	?
SMILES	FMDV antiviral	HCV inh	HCMV inh	Vaccinia Venus	Vaccinia mCherry
Oc1cc(NCc2ccc(F)cc2)cc2cccnc12	-1.9%	nt	-92.7*	nt	nt
Cc1ccc(NC(=O)Cn2c(=O)cc(-c3ccccc3)c3c(C)nn(C)c32)c(Cl)c1	?	nt	13.5	?	?
CCC(Sc1nncn2c1cc1oc(C)cc12)C(=O)Nc1ccc(F)cc1 (stereo unspecified)	-25.0%	nt	-38.5	-14.2%	-6.8%
CSc1nc(Cl)c(C#N)c(-c2ccc(C)cc2)n1	nt	12.9%	?	-6.2%	-13.5%
CCn1cc(C(=O)O)c(=O)c2cc(F)c(N/N=C/c3ccccc3[N+](=O)[O-])cc21	20µM*	2.9%	-71.2*	-14.7%	-22.3%
O=C(NCCc1ccccc1)c1sc2ncccc2c1-n1cccc1	-3.7%	nt	-21.2	14.7%	-7.0%
CCOC(=O)C1=C(C)NC(SCC(N)=O)=C(C#N)C1c1cccs1 (stereo unspecified)	0.0%	8.5%	6.7	-17.0%	nt
Cc1cccc(C(=O)OCC(=O)c2c(N)n(CC(C)C)c(=O)n(C)c2=O)c1[N+](=O)[O-]	?	14.1µM*	?	-10.8%	-22.9%
